PubChem BioAssay
“And” between values parts separate entries of the source, which are not always exact repeats. Identical values can stand only once. Records with an inconclusive call do not appear. The source made the active and inactive calls. Unless noted, no cut-off is given here; in the data, nearly all actives have AC50 up to about 26 µM.

Tests used:
[1] = growth inhibition of DIPG glioma cells, dose response, cell-based, SU-DIPG-XVII, MIPE5.0, CellTiter-Glo, qHTS (AID 1347060); details: SU-DIPG-XVII viability, CellTiter-Glo ATP luminescence;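 for AC50: cells exposed to compound for 48 hours before viability readout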
[2] = growth inhibition of DIPG glioma cells, dose response, cell-based, SU-DIPG-XIII, MIPE5.0, CellTiter-Glo, qHTS (AID 1347064; cut-off not given, nearly all actives have AC50 up to about 23 µM;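 for AC50: cells exposed to compound for 48 hours before the viability read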); details: SU-DIPG-XIII viability, CellTiter-Glo ATP luminescence
[3] = viability loss in pontine glioma line – cell-based, SU-DIPG-XXV, MIPE5.0, CellTiter-Glo, qHTS, dose response (AID 1347065); details: CellTiter-Glo ATP luminescence;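 note: cells exposed to compound for 48 hours before ATP readout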
[4] = JHH-DIPG-1 glioma cell viability, MIPE5.0 library, CellTiter-Glo luminescence, qHTS (AID 1347067); details: JHH-DIPG-1 glioma viability, CellTiter-Glo ATP luminescence;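 note: cells exposed to compound for 48 hours before readout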
[5] = sensitizers of A549 cells to miR-34 induction, primary screen, imaging, A549 dox-inducible miR-34, nuclei and caspase counts (AID 1347080;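 active = compounds whose cell count with miR-34 switched on is under 0.7 times the count with it off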); details: A549 miR-34 inducible, Hoechst nuclei count, 48 h
[6] = SU-DIPG-XXV glioma cell viability, MIPE5.0 library, qHTS (AID 1347068; cut-off not given, nearly all actives have IC50 up to about 30 µM;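 for IC50: cells exposed to compound for 48 hours before viability readout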)
[7] = survival rescue of mitochondrial mutant cells in low glucose, primary screen, MELAS cybrids, Rieske KO mouse fibroblasts, CellTiter-Glo (AID 1508586;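 active = mean z-score across replicates of 1.96 or higher in either the MELAS or the Rieske mutant cell line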;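 note: z relative to plate mean and SD of compound and empty wells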)
[8] = stronger effect = lower value, cell number ratio, induced over uninduced
[9] = measured here: relative caspase fold change +Dox/-Dox
[10] = measured here: total cells with miR-34 induction, stronger effect = lower value
[11] = measured here: total cells without miR-34 induction
[12] = MELAS cybrid survival, CellTiter-Glo 48 h, stronger effect = higher value
[13] = Rieske KO mouse fibroblast survival, CellTiter-Glo 72 h

With `COc1cc(/C=C(\C#N)C(=O)Nc2nnc(C(F)(F)F)s2)ccc1OCc1ccc(C(F)(F)F)cc1C(F)(F)F` the AC50 [1] was 5.25 µM (active), the AC50 [2] was 4.17 µM (active) and the AC50 [3] was 3.72 µM (active). The AC50 [4] was 14.8 µM (active), the fold change [5, 8] was 0.986 (inactive) and the fold change [5, 9] was 0.417. It also gave a cell count [5, 10] of 1620 and a cell count [5, 11] of 1640.

In the case of `CC(C)(O)c1coc(S(=O)(=O)NC(=O)Nc2c3c(cc4c2CCC4)CCC3)c1`, the outcome [1] is reported as “inactive”, the outcome [2] is reported as “inactive” and the outcome [3] is reported as “inactive”. For the same compound, the outcome [6] was “inactive”.

With `Cc1ncc(Cl)cc1NCc1ccc(C(=O)NC(CC2CCCC2)C(=O)NC2CC2)s1` (stereo unspecified) the outcome [1] was “inactive”, the outcome [2] was “inactive” and the outcome [3] was “inactive”. The outcome [6] was “inactive”.

With `Cn1ncc(Cl)c1-c1cc(C(=O)N[C@H](CN)Cc2cccc(F)c2)sc1Cl` the AC50 [1] was 5.9 µM (active), the AC50 [2] was 2.95 µM (active) and the AC50 [3] was 3.72 µM (active). For the same compound, the outcome [6] was “inactive”.

For `NCC1CCN(c2nccc(-c3ccc4ccccc4c3)n2)CC1`, the AC50 [1] was 11.8 µM (active), the AC50 [2] was 16.6 µM (active) and the AC50 [4] was 10.5 µM (active).

With `CN(C)c1cccc(-c2c3c(=O)n(-c4ccccc4Cl)[nH]c3cc(=O)n2C)c1` the outcome [1] was “inactive”, the outcome [2] was “inactive” and the outcome [4] was “inactive”. The outcome [6] was “inactive”.

For `CS(=O)(=O)c1ccc([C@@H](CC2CCCC2)C(=O)Nc2nccs2)cc1`, the outcome [1] was “inactive”, the outcome [2] was “inactive” and the outcome [4] was “inactive”. The IC50 [6] was 13.2 µM (active).

With `CN1CCN(C2CCN(C(=O)Nc3cc(Oc4ccc(NC(=O)C5(C(=O)Nc6ccc(F)cc6)CC5)c(F)c4)ccn3)CC2)CC1` the AC50 [1] was 18.6 µM (active), the AC50 [2] was 20.9 µM (active) and the AC50 [3] was 13.2 µM (active). The IC50 [6] was 23.5 µM (active), the fold change [5, 8] was 0.875 (inactive) and the fold change [5, 9] was 0.529. The cell count [5, 10] was 3130, the cell count [5, 11] was 3570 and the z-score [7, 12] was -0.56 (inactive). The z-score [7, 13] was 0.282.

For `C[C@@H]1O[C@@H](O[C@@H]2\C=C/C=C\C=C/C=C\C[C@H](C)OC(=O)/C=C\[C@H]3O[C@@H]3C[C@H](O)C[C@]3(O)C[C@@H](O)[C@@H](C(=O)O)[C@H](C2)O3)[C@H](O)[C@H](N)[C@@H]1O`, the outcome [1] was “inactive”, the outcome [2] was “inactive” and the outcome [4] was “inactive”. The outcome [6] was “inactive”.

For `O=C(Nc1ccc(-c2ccnc(Nc3ccc(N4CCOCC4)cc3)n2)cc1)C1CCCN1` (stereo unspecified), the AC50 [1] was 18.6 µM (active), the AC50 [2] was 18.6 µM (active) and the AC50 [3] was 16.6 µM (active). For the same compound, the outcome [6] was “inactive”, the fold change [5, 8] was 0.711 (inactive) and the fold change [5, 9] was 0.977. For the same compound, the cell count [5, 10] was 5090, the cell count [5, 11] was 7160 and the z-score [7, 12] was -0.234 (inactive). The z-score [7, 13] was -0.152.

In the case of `CC(C)(C(=O)NCC(F)(F)C(F)(F)F)C(=O)N[C@@H]1C(=O)Nc2ccccc2-c2ccccc21`, the outcome [1] is reported as “inactive”, the outcome [2] is reported as “inactive” and the outcome [4] is reported as “inactive”. The outcome [6] was “inactive”.

With `Fc1ccc(-c2nc(-c3ccccc3F)[nH]c2-c2ccncc2)cc1` the outcome [1] was “inactive”, the outcome [2] was “inactive” and the outcome [4] was “inactive”. For the same compound, the outcome [6] was “inactive”.

For `Cc1nc(NC(=O)N2CCCC2C(N)=O)sc1-c1ccnc(C(C)(C)C(F)(F)F)c1` (stereo unspecified), the AC50 [1] was 5.25 µM (active), the AC50 [2] was 2.63 µM (active) and the AC50 [3] was 2.35 µM (active). The IC50 [6] was 13.2 µM (active), the fold change [5, 8] was 0.937 (inactive) and the fold change [5, 9] was 0.696. The cell count [5, 10] was 5770, the cell count [5, 11] was 6170 and the z-score [7, 12] was -0.255 (inactive). It also gave a z-score [7, 13] of -0.201.

In the case of `c1cc(-c2cnn3cc(-c4ccc(N5CCNCC5)cc4)cnc23)c2cccnc2c1`, the AC50 [1] is reported as 7.42 µM (active), the AC50 [2] is reported as 6.61 µM (active) and the AC50 [3] is reported as 7.42 µM (active). For the same compound, the IC50 [6] was 9.34 µM (active), the fold change [5, 8] was 1.02 (inactive) and the fold change [5, 9] was 0.321. The cell count [5, 10] was 216, the cell count [5, 11] was 212 and the z-score [7, 12] was 1.7 (inactive). For the same compound, the z-score [7, 13] was 0.379.

In the case of `COc1ccc(CNC(=O)Nc2ncc([N+](=O)[O-])s2)cc1`, the AC50 [1] is reported as 18.6 µM (active), the AC50 [2] is reported as 20.9 µM (active) and the AC50 [3] is reported as 20.9 µM (active). The fold change [5, 8] was 1.06 (inactive), the fold change [5, 9] was 0.577 and the cell count [5, 10] was 5600. For the same compound, the cell count [5, 11] was 5270, the z-score [7, 12] was -0.43 (inactive) and the z-score [7, 13] was -0.202.

With `NS(=O)(=O)OC[C@@H]1C[C@@H](n2ccc3c(N[C@H]4CCc5ccccc54)ncnc32)C[C@@H]1O` the AC50 [1] was 1.48 µM (active), the outcome [2] was “inactive” and the outcome [4] was “inactive”. For the same compound, the outcome [6] was “inactive”.

In the case of `CN1C(N)=N[C@](C)(c2cc(NC(=O)c3ccc(F)cn3)ccc2F)CS1(=O)=O`, the outcome [1] is reported as “inactive”, the outcome [2] is reported as “inactive” and the outcome [4] is reported as “inactive”. The outcome [6] was “inactive”.

For `Cc1[nH]nc(C(F)(F)F)c1Cc1sc2c(c1C(=O)N1C[C@](C)(O)CO1)c(=O)n(C)c(=O)n2C(C)C`, the outcome [1] was “inactive”, the outcome [2] was “inactive” and the outcome [4] was “inactive”. For the same compound, the outcome [6] was “inactive”.

In the case of `O=[N+]([O-])c1ccc(-c2nc(-c3ccc(F)cc3)c(-c3ccncc3)[nH]2)cc1`, the AC50 [1] is reported as 26.3 µM (active), the AC50 [2] is reported as 18.6 µM (active) and the AC50 [3] is reported as 26.3 µM (active). For the same compound, the outcome [6] was “inactive”, the fold change [5, 8] was 1.15 (inactive) and 0.939 (inactive) and the fold change [5, 9] was 1.13 and 1.14. For the same compound, the cell count [5, 10] was 4420 and 5750 and the cell count [5, 11] was 3850 and 6120.

With `CC(C)NC(=O)N1CC[C@H](N=C2Nc3cc(F)ccc3N(CC(F)F)c3ccc(Cl)cc32)C1` the outcome [1] was “inactive”, the outcome [2] was “inactive” and the outcome [4] was “inactive”. The outcome [6] was “inactive”.
